Measured values reported in ChEMBL document CHEMBL1157539, “Thousands of chemical starting points for antimalarial lead identification” (Nature, 2010).

How the values were obtained:
Assay type in all cases: functional
[1] = test system: Plasmodium falciparum; experiment: GSK_TCMDC: Inhibition of Plasmodium falciparum 3D7 in whole red blood cells, using parasite LDH activity as an index of growth. Test compounds present at 2uM
[2] = test system: Plasmodium falciparum; experiment: GSK_TCMDC: Inhibition of Plasmodium falciparum Dd2 in whole red blood cells, using parasite LDH activity as an index of growth. Test compounds present at 2uM
[3] = test system: HepG2; experiment: GSK_TCMDC: Percent inhibition of human HepG2 cell line. Test compounds present at 10uM.

| SMILES | Inhibition [1] | Inhibition [2] | Inhibition [3] |
| --- | --- | --- | --- |
| COc1ccc2nccc([C@@H](O)CN3CCC(NC(=O)C(c4cc5ccccc5s4)N4CC(C)OC(C)C4)CC3)c2c1 (stereo not given in full) | 93% | 44% | 12% |
| N#Cc1cc([N+](=O)[O-])ccc1-n1nc(-c2cccc(Cl)c2)n(Cc2ccco2)c1=S | 100% | 100% | 12% |
| CCCC1CCNC(C(O)c2ccnc3ccc(OC)cc23)C1.Cl (stereo not given) | 98% | 78% | 0% |
| Cc1ccc(S(=O)(=O)n2cc(-c3ccnc(N)c3)c3cc(Br)cnc32)cc1 | 98% | 31% | 8% |
| CC(C)(CNCc1ccc(C(F)(F)F)cc1)c1nc(-c2ccc(Cl)c(O)c2)c(-c2ccncc2)[nH]1.Cl | 100% | 98% | 42% |
| O=C(NC1CCN(Cc2ccccc2)CC1)c1ccc(-c2nc3cc(Cl)c(F)cc3[nH]2)s1 | 100% | 99% | 28% |
| CCN1CCN(c2cc(C)c3cc(NC(=O)C=Cc4cccc(OC)c4OC)ccc3n2)CC1 | 99% | 38% | 18% |
| COc1ccc2ccccc2c1C=NN=c1cc(C)[nH]c2cc(C(F)(F)F)ccc12 | 92% | 4% | 1% |
| CC(C)CCNC(=N)c1ccc(OCCCCCOc2ccc(C(=N)NCCC(C)C)cc2)cc1.Cl | 98% | 94% | 5% |
| NCC1CCCN1Cc1cccc(-c2ccc(-c3nc4ccccc4[nH]3)s2)c1.O=C(O)C(F)(F)F (stereo not given) | 99% | 66% | 16% |
| COc1ccc(N2CCN(CCc3ccc(NC(=O)c4ccc([N+](=O)[O-])cc4)cc3)CC2)c(OC)c1 | 83% | 0% | 45% |
| CN1CCCC1CCNc1ncc2c(-c3ccc(NC(=O)Nc4cc(C(F)(F)F)ccc4F)c(F)c3)nn(C)c2n1.O=C(O)C(F)(F)F (stereo not given) | 99% | 90% | 100% |
| NC(=O)C1CCN(Cc2cccc(-c3ccc(-c4nc5cc(C(F)(F)F)ccc5[nH]4)cc3)c2)CC1.O=C(O)C(F)(F)F | 100% | 94% | 7% |
| O=C(Nc1ccc(-c2ccccc2)cc1)Nc1cccc(Cn2nc(Cl)c(N3CCNCC3)cc2=O)c1.O=C(O)C(F)(F)F | 100% | 79% | 15% |
| COc1cc(NCC2(CNCc3cn(Cc4ccccc4)c4ccccc34)CCCCC2)nc2ccccc12.Cl | 95% | 12% | 65% |
| CCc1ccc(C2=Nn3c(nnc3-c3cccs3)SC2)cc1 | 93% | 20% | 9% |
| Cc1nc(-c2nc(N3CCC(O)CC3)ncc2-c2ccsc2)sc1C | 83% | 35% | 6% |
| Cl.Fc1cc(Cl)ccc1Nc1ccnc(Nc2ccc3cn[nH]c3c2)n1 | 97% | 56% | 8% |
| Cl.Cn1cnc(-c2ccc3c(c2)CCN(CCC2CCC(NC(=O)/C=C/c4ccc(F)cc4)CC2)CC3)c1 (stereo not given) | 90% | 18% | 26% |
| CC(C(=O)NC1CCN(c2ccnc(Nc3ccc(F)cc3)n2)C1)c1ccc(Cl)cc1 (stereo not given) | 95% | 90% | 17% |
| Br.N=C1N=C(N)NC2(CCCCC2)N1OCCCOc1cccc2ccccc12 | 95% | 96% | 67% |
| CC(=O)Nc1ccc2[nH]cc(C3CCN(CC4CCC(NC(=O)/C=C/c5ccccc5Cl)CC4)CC3)c2n1 (stereo not given) | 100% | 79% | 16% |
| COc1ccc2ncc(F)c(CCN3CCC(NCc4ccc5c(c4)CCO5)CC3)c2n1.Cl | 100% | 30% | 20% |
| O=C(/C=C/c1ccc(Cl)c(Cl)c1)NCCCCCN1CCC(NC(=O)Nc2ccc(C(F)(F)F)cc2)CC1 | 94% | 34% | 58% |
| COc1cccc(-c2cc(C(=O)Nc3ccc4[nH]c(-c5ccccc5)nc4c3)[nH]n2)c1.O=C(O)C(F)(F)F | 100% | 65% | 68% |

| SMILES | Inhibition [1] | Inhibition [2] | Inhibition [3] |
| --- | --- | --- | --- |
| Cc1cnc(NC(=O)c2cn(-c3ccccc3)nc2-c2cccs2)s1 | 91% | 1% | 0% |
| Cc1cccc2nc(-c3cccc(-c4cccc(CNCCNC(=O)c5ccnn5C)c4)c3)[nH]c12.O=C(O)C(F)(F)F | 100% | 71% | 26% |
| CC(C)(C)OC(=O)NCc1ccc(Nc2nnc(-c3ccc(OCC(=O)NC[C@@H]4CC[C@H]5C[C@@H]4C5(C)C)c([N+](=O)[O-])c3)o2)cc1 | 94% | 52% | 29% |
| O=C(Nc1cccc(C(F)(F)F)c1)N1CCOC(CCN2CCC(c3ccccc3)CC2)(c2ccc(Cl)c(Cl)c2)C1 (stereo not given) | 87% | 69% | 15% |
| Cl.Cn1c(=N)n(CC(=O)N2CCc3ccc(Cl)cc3C2Cc2ccc(Cl)c(Cl)c2)c2ccccc21 (stereo not given) | 100% | 52% | 99% |
| Br.CC1(C)NC(N)=NC(=N)N1OCCc1ccc(N)cc1 | 93% | 95% | 65% |
| Cc1ccc(NC(=O)c2cn(-c3ccccc3)nc2-c2ccc(F)cc2)cc1[N+](=O)[O-] | 92% | 38% | 6% |
| CNCCNC(=O)C1Cc2c([nH]c3c(C)cccc23)C(c2ccc(Cl)c(Cl)c2)N1 (stereo not given) | 100% | 60% | 13% |
| COc1cc2c(cc1OCCN1CCC(N)CC1)N(C(=O)/C=C/c1ccccc1Cl)CC2.Cl | 91% | 18% | 19% |
| CCNc1cc(C(=O)N[C@@H](Cc2ccccc2)[C@H](O)CNCc2cc(OC)cc(OC)c2)cc(N2CCCC2=O)c1.Cl | 100% | 75% | 0% |
| COc1ccc2[nH]cc(C3CCN(CCCCCNC(=O)c4ccc(-c5ccccc5)cc4)CC3)c2c1 | 96% | 16% | 50% |
| CC(C)N1CCC(N(Cc2ccc(-c3ccc(C(F)(F)F)cc3)cc2)C(=O)Cn2c(CCc3cccc(F)c3F)cc(=O)c3c2CCC3)CC1.O=C(O)C(O)C(O)C(=O)O | 100% | 62% | 30% |
| O=C(N[C@@H](Cc1ccccc1)C(=O)NC1CCCCC1)c1ccc(O)c(-c2cccc(C(F)(F)F)c2)c1 | 96% | 36% | 11% |
| CC(=O)N(C)c1cccc(C(=O)Nc2cccc(-c3cccc(-c4nc5cc(C(F)(F)F)ccc5[nH]4)c3)c2)c1 | 97% | 41% | 49% |
| Cc1cc(N[C@@H](Cc2ccccc2)C(=O)NCCOc2ccccc2)nc(NCC2CCCCC2)n1.O=C(O)C(F)(F)F | 100% | 75% | 30% |
| O=C(Nc1ccc(-c2nc3ccccc3[nH]2)cc1)c1cnc(Cl)c(Cl)c1 | 100% | 95% | 11% |
| COc1cc2c(Nc3cccc(NC(=O)c4ccccc4)c3)ncnc2cc1OCCCN1CCOCC1 | 100% | 100% | 0% |
| N#Cc1ccc(CN2CCC(Oc3ccc(NC(=O)c4ccco4)cc3Cl)C2)cc1.O=C(O)C(F)(F)F (stereo not given) | 95% | 95% | 13% |
| Cl.NC1=NC2(CCCC2)C(c2ccc(Cl)c(Cl)c2)C(N)=N1 (stereo not given) | 92% | 3% | 7% |
| COc1ccc(C(C(=O)NC2CCN(C[C@H](O)c3ccnc4ccc(OC)cc34)CC2)N2CCN(c3ccc(Cl)c(Cl)c3)CC2)cc1 (stereo not given in full) | 100% | 79% | 12% |
| Cc1cccc(-c2cccc(CNc3nc(NCCc4ccc(O)cc4)nc(N4CCNCC4)n3)c2)c1.O=C(O)C(F)(F)F | 84% | 0% | 50% |
| O=C(Nc1ccccc1)N(Cc1ccc(-c2cccc(CNCc3ccc4c(c3)OCO4)c2)cc1)C1CCN(Cc2ccccc2)CC1.O=C(O)C(F)(F)F | 100% | 65% | 29% |
| COc1ccc2c(=NN=Cc3c(OC)ccc4ccccc34)cc(C)[nH]c2c1 | 100% | 85% | 7% |
| O=C(Nc1ccc(C(F)(F)F)cc1)NC1CCN(c2ccnc3ccccc23)CC1.O=C(O)C(F)(F)F | 100% | 62% | 46% |
| Cl.Nc1ccc(-c2nc3c(ccc4ccccc43)[nH]2)cc1 | 84% | 51% | 0% |
